Results filed as inconclusive are left out. Activity calls are given as the source filed them. Unless noted, calls come from the whole dose curve; as a rule, active = well fitted curve in the direction sought with a large enough effect; inconclusive = small, poorly fitted or top-dose-only effect, or another doubt; inactive = no such curve, though single readings can be large; an effect the other way counts as inactive or inconclusive.
Experiments:
[1] = target: Mitogen-activated protein kinase 10 (Mus musculus) (UniProt Q61831); experiment: JNK3 AlphaScreen Assay (AID 530; active = well fitted curve in either direction with a large enough effect, not every such curve was filed as active;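 note: kinase came from lysate of stimulated human HepG2 cells; signal reports phosphorylation of biotinylated GST-cJun 1-79 at Ser73 with 10 µM ATP; series mostly up to about 57 µM; % is set by controls: 0 for no effect and ±100 for the full control effect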)
Method in brief: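 Room-temperature AlphaScreen kinase assay; pre-activated HepG2 lysate as JNK3 source, biotin-GST-cJun(1-79) substrate, 10 uM ATP, compound 15 min preincubation.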

[2] = target: Cytochrome P450 3A4 (Homo sapiens) (UniProt P08684); experiment: qHTS Assay for Inhibitors and Substrates of Cytochrome P450 3A4 (AID 884); note: series mostly up to about 57 µM; % is set by controls: 0 for no effect and ±100 for the full control effect; nearly all actives have a fitted effect of over 50% in size
Chain of Cytochrome P450 3A4 (Homo sapiens) (P08684 whole entry, looked up): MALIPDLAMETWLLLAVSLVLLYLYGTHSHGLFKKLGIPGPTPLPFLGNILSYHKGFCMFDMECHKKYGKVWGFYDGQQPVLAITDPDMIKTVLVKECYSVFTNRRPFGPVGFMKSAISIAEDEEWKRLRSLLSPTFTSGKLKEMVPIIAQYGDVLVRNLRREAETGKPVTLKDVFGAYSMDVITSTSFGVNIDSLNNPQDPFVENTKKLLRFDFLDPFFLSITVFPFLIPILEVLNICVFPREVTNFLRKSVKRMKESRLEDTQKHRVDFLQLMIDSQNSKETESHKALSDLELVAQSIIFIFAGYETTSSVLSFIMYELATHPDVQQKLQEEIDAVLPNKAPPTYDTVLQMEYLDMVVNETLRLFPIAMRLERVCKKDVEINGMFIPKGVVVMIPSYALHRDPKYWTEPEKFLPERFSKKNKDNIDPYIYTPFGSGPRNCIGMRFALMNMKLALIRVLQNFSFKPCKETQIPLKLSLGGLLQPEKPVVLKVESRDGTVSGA
Method in brief: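 20 nM human CYP3A4 with 25 uM Luciferin-PPXE (at KM) in 200 mM KPO4, preincubated 10 min with compound; NADPH regeneration started a 60 min RT reaction. Luciferin detected by luminescence, normalized to 57 uM ketoconazole as full inhibition.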

[3] = MultiTox-Fluor Cytotoxicity Assay - LYMP1-001 - Live Cells (AID 947);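 note: 0% = DMSO only and full inhibition = tetraoctylammonium bromide control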
[4] = MultiTox-Fluor Cytotoxicity Assay - LYMP1-002 - Dead Cells (AID 960);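 note: 0% = DMSO and 100% = tetraoctylammonium bromide; nearly all actives have a fitted effect of over 60% in size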
Method in brief: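 Acute cytotoxicity in a human lymphoblastoid line is scored as rising dead-cell protease signal after 16 hr exposure at 37 C, measured fluorometrically (485/520).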

[5] = Cell Viability - LYMP2-009 (AID 968);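 note: series mostly up to about 92 µM; cells exposed to compound for 24 h at 37 °C; 0% = DMSO alone and the full-kill end = tetraoctylammonium bromide at 92 µM; nearly all actives have a fitted effect of over 55% in size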
[6] = Cell Viability - LYMP2-012 (AID 982);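 note: cellular ATP by luciferase luminescence where a drop means cytotoxicity; cells exposed to compound for one day before reading; 0% = DMSO only and full loss = 92 µM tetraoctylammonium bromide; nearly all actives have a fitted effect of over 55% in size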
[7] = target: Estrogen receptor (Homo sapiens) (UniProt P03372); experiment: qHTS assay for small molecule antagonists of estrogen receptor alpha signaling (AID 588513; active = well fitted curve in the direction sought with a large enough effect in the signal ratio, with a control signal flat, not every such curve was filed as active; the % refers to the signal ratio; note: % is set by controls: 0 for no effect and ±100 for the full control effect)
Chain of Estrogen receptor (Homo sapiens) (P03372 whole entry, looked up): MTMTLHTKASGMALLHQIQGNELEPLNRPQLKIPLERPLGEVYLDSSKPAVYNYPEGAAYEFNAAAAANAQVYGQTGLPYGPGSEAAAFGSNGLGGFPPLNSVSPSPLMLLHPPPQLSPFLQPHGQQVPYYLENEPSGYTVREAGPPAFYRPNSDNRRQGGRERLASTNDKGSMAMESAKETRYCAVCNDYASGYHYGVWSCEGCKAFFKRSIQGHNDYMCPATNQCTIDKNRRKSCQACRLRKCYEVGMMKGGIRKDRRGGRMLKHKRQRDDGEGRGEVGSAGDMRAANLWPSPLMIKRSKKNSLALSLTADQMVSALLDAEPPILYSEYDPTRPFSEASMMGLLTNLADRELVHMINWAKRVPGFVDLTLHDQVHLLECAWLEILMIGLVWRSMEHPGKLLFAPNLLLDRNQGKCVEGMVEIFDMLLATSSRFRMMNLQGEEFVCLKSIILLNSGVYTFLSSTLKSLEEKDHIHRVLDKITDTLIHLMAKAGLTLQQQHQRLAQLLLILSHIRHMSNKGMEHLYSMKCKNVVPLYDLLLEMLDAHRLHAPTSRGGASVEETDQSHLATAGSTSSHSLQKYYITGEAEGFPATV
Method in brief: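 ER-alpha-UAS-bla GripTite HEK 293 cells in 2% charcoal/dextran-treated FBS medium; compounds titrated (1:2, duplicate), then stimulated with 0.5 nM 17-beta-estradiol for 18 h at 37C. CCF4 beta-lactamase fluorescence; Hill-fit IC50 and efficacy.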

[8] = target: Estrogen receptor (Homo sapiens) (UniProt P03372); experiment: qHTS assay for small molecule agonists of estrogen receptor alpha signaling (AID 588514; calls by dose curve;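 note: 0% = vehicle only and 100% = reference agonist; nearly all actives have a fitted effect of over 70% in size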)
Method in brief: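 Reporter-gene assay. […] controls beta-lactamase in HEK 293 GripTite cells; after 18 hrs with compound, CCF4 substrate is added for 2 hrs and fluorescence is read.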

[9] = target: Glucocorticoid receptor (Homo sapiens) (UniProt P04150); experiment: qHTS assay for small molecule antagonists of glucocorticoid receptor signaling (AID 588533; active = well fitted inhibition curve with a large enough effect in the signal ratio, with a control signal flat, not every such curve was filed as active; the % refers to the signal ratio;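 note: cells stimulated with 2 nM dexamethasone as agonist; % is set by controls: 0 for no effect and ±100 for the full control effect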)
Chain of Glucocorticoid receptor (Homo sapiens) (P04150 whole entry, looked up): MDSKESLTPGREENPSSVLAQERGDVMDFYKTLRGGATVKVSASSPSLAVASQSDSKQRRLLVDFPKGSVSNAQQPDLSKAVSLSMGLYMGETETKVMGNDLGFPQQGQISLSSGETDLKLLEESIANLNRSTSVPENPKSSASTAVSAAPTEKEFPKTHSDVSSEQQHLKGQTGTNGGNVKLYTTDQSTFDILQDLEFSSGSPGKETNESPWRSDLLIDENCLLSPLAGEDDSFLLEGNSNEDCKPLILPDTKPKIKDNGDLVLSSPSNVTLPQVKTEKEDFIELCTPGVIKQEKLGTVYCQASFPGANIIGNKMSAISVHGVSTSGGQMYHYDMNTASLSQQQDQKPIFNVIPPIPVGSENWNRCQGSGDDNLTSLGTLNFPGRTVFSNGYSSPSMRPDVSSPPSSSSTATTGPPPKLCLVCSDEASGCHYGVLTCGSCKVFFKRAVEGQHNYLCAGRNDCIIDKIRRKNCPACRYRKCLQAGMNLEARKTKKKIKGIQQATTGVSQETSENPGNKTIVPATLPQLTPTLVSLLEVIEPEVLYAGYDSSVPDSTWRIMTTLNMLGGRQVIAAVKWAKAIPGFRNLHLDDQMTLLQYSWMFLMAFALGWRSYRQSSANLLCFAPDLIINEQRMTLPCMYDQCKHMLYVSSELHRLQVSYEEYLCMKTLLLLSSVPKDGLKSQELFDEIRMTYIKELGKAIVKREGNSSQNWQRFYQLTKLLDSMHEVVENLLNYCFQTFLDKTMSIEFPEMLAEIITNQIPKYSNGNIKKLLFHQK
Method in brief: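 Antagonist-mode qHTS: compound titrations added to GRE-bla HeLa cells, then dexamethasone 2 nM final; 18 h, 37 C. CCF4 FRET fluorescence normalized to dexamethasone and DMSO; IC50 from Hill fit.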

[10] = target: Peroxisome proliferator-activated receptor delta (Homo sapiens) (UniProt Q03181); experiment: qHTS assay for small molecule agonists of peroxisome proliferator-activated receptor delta signaling (AID 588534; calls by dose curve;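 note: 0% = DMSO basal wells and 100% = positive control agonist at 10 µM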)
Chain of Peroxisome proliferator-activated receptor delta (Homo sapiens) (Q03181 whole entry, looked up): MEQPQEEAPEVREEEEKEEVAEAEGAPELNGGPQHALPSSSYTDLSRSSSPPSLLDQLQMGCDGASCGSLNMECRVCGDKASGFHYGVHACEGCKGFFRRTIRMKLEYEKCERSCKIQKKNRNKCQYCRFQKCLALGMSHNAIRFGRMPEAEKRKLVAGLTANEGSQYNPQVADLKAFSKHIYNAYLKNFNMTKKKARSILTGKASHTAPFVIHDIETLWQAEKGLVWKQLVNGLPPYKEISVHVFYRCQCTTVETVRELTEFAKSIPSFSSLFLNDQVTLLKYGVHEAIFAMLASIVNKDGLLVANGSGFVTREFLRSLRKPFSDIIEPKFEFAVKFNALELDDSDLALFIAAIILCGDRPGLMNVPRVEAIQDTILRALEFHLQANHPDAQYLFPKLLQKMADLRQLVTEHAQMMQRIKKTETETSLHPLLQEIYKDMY
Method in brief: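 Reporter cells were plated and held 5 hrs at 37 C before compounds were added. After 18 hrs at 37 C, CCF4 dye was loaded for 2 hrs at RT and fluorescence measured.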

[11] = target: Vitamin D3 receptor (Homo sapiens) (UniProt P11473); experiment: qHTS assay for small molecule antagonists of vitamin D receptor signaling (AID 588541; calls by dose curve;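 note: receptor activated by calcitriol during compound treatment; series mostly up to about 77 µM; % is set by controls: 0 for no effect and ±100 for the full control effect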)
Chain of Vitamin D3 receptor (Homo sapiens) (P11473 whole entry, looked up): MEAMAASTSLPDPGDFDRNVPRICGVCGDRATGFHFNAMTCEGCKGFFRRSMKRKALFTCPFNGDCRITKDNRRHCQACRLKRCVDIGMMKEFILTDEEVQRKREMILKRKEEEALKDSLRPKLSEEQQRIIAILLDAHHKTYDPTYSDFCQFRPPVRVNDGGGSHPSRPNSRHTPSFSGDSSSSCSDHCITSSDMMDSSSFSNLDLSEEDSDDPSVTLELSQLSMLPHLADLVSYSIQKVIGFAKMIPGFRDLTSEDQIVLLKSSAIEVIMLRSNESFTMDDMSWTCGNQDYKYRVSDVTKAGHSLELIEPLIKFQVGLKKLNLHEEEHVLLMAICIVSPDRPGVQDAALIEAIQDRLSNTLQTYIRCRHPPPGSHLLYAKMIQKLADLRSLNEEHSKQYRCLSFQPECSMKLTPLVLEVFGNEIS
Method in brief: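 Antagonist-mode beta-lactamase reporter assay: HEK293T VDR-UAS-bla cells were exposed to titrated compound alongside 1-alpha,25-dihydroxyvitamin D3 at 3 nM final for 16 h. Values were normalized to the 50 nM agonist control and DMSO basal, with IC50 and efficacy from Hill equation fits.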

[12] = target: Vitamin D3 receptor (Homo sapiens) (UniProt P11473); experiment: qHTS assay for small molecule agonists of vitamin D receptor signaling (AID 588543; calls by dose curve;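 note: 0% = DMSO basal and 100% = reference agonist control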)
Method in brief: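 VDR-UAS-bla HEK293T cells, 2000/well, 2% charcoal-stripped FBS; compound titration 16 h at 37 C; CCF4 beta-lactamase ratio read. Normalized to 50 nM 1-alpha,25-dihydroxyvitamin D3 (100%) and DMSO; Hill fit gives EC50, efficacy.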

[13] = target: Voltage-gated inwardly rectifying potassium channel KCNH2 (Homo sapiens) (UniProt Q12809); experiment: qHTS Assay for Small Molecule Inhibitors of the Human hERG Channel Activity (AID 588834);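 note: top concentration of the series differs between compounds; % is set by controls: 0 for no effect and ±100 for the full control effect; lower thallium flux fluorescence means stronger hERG block; nearly all actives have a fitted effect of over 50% in size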
Chain of Voltage-gated inwardly rectifying potassium channel KCNH2 (Homo sapiens) (Q12809 whole entry, looked up): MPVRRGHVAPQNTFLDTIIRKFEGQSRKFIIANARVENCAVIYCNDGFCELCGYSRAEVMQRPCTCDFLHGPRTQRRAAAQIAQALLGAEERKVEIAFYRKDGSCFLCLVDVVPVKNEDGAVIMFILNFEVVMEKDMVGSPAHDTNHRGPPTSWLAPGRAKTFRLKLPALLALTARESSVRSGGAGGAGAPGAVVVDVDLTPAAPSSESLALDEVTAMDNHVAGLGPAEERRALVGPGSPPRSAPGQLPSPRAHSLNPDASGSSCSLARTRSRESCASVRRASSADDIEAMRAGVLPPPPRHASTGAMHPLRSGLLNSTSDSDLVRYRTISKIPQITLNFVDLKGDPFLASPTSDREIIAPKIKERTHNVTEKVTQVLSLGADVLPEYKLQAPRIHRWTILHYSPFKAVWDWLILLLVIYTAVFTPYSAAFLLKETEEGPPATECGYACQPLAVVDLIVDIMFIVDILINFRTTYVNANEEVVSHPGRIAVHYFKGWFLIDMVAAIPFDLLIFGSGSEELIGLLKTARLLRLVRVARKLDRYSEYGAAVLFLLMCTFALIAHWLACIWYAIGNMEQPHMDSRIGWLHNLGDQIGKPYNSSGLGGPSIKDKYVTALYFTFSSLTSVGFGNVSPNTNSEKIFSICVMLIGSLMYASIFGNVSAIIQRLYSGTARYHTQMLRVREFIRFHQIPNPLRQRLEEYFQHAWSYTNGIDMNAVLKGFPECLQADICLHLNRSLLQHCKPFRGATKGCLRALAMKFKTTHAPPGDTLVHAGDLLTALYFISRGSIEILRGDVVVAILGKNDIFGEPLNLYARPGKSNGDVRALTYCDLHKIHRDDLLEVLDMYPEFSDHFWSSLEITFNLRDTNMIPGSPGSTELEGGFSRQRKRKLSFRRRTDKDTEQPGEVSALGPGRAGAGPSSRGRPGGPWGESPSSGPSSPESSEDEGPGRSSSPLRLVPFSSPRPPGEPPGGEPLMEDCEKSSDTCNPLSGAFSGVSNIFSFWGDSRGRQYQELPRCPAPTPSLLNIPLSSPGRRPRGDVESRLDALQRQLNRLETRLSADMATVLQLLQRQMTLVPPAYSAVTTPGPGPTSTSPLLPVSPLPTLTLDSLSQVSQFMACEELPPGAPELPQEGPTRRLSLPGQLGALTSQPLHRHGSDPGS
Method in brief: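 U2OS cells BacMam-transduced with hERG, 2000 cells/well, compound ~10 min at 37 °C before stimulation buffer. FluxOR thallium flux fluorescence read kinetically on FDSS; decrease indicates block; AC50 from Hill fits.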

[14] = qHTS assay for small molecule activators of the p53 signaling pathway (AID 651743; active = well fitted activation curve with a large enough effect in the signal ratio, not every such curve was filed as active; the % refers to the signal ratio; note: series mostly up to about 92 µM; % of control where 0% means no effect); settings: HCT-116 p53RE-bla, beta-lactamase FRET ratio, 16 h; activation: hits give high values
Method in brief: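 Screen for p53 pathway agonists uses stably transfected p53RE-bla HCT-116 cells, 4,000 per well, treated 16 h at 37 C with compounds in DMSO.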

[15] = qHTS assay for small molecule disruptors of the mitochondrial membrane potential - 1 hr assay (AID 651754; calls by dose curve; note: % is set by controls: 0 for no effect and ±100 for the full control effect; nearly all actives have a fitted effect of over 35% in size)
Method in brief: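 Steps: seed HepG2 cells and let attach overnight; pin-transfer compound or vehicle; incubate 1 hr at 37C; add Mito-MPS dye for 30 min; read two-channel fluorescence for monomer and aggregate forms.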

[16] = qHTS assay for environmental chemicals that activate the Aryl hydrocarbon Receptor (AhR) signaling pathway (AID 651777); settings: 1A2-DRE human hepatoma cells, luciferase, 24 h; activation: hits give high values; note: % of control where 0% means no effect; nearly all actives have a fitted effect of over 15% in size
Method in brief: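 Luminescence (One-Glo, 30 min, room temperature) reports AhR-driven luciferase in stably transfected human hepatoma cells bearing DRE and CYP1A2 promoter. Cells (1,200/well) were treated with compound for 24 hr at 37 C in qHTS format.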

[17] = target: Nuclear receptor ROR-gamma (Homo sapiens) (UniProt P51449); experiment: qHTS assay for small molecule antagonists of the retinoid-related orphan receptor gamma (ROR-gamma) signaling pathway (AID 651802);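 note: CHO cells with doxycycline-induced ROR-gamma expression; series mostly up to about 92 µM; % is set by controls: 0 for no effect and ±100 for the full control effect; nearly all actives have a fitted effect of over 60% in size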
Chain of Nuclear receptor ROR-gamma (Homo sapiens) (P51449 whole entry, looked up): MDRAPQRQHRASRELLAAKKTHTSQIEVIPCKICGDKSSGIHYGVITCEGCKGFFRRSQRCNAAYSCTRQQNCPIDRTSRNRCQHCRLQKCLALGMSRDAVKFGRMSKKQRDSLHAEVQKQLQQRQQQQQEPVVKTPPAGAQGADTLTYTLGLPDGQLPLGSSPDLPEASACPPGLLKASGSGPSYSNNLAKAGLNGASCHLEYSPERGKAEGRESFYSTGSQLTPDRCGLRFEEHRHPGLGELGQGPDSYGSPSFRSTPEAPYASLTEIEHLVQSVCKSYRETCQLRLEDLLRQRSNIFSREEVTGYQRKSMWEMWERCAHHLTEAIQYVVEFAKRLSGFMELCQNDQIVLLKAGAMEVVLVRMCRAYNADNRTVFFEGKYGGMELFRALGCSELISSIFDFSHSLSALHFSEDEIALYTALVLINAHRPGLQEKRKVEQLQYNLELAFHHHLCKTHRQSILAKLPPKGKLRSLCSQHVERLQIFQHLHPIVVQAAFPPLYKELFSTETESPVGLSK
Method in brief: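 Antagonism is scored as a fall in luminescence from a RORE-luciferase reporter in CHO cells expressing ROR under a TET-inducible promoter, measured 16hr after doxycycline induction in the presence of compound.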

[18] = qHTS assay for small molecule antagonists of the retinoid-related orphan receptor gamma (ROR-gamma) signaling pathway - cell viability counter screen (AID 720652; active = well fitted curve in the direction sought with a large enough effect in the repeat runs; an effect the other way counts as inactive or inconclusive)
Method in brief: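 Cytotoxicity is quantified via intracellular ATP (CellTiter-Glo luminescence) in doxycycline-induced CHO ROR response element-luciferase reporter cells treated with compound for 16 hr at 37 C, 5% CO2.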

[19] = target: Nuclear receptor subfamily 1 group I member 2 (Rattus norvegicus) (UniProt Q9R1A7); experiment: qHTS assay for small molecule activators of the rat pregnane X receptor (rPXR) signaling pathway (AID 651751; call rule not given here; note: 0% is about no effect); settings: rPXR reporter cells, luciferase (One-Glo), 24 h
Chain of Nuclear receptor subfamily 1 group I member 2 (Rattus norvegicus) (Q9R1A7 whole entry, looked up): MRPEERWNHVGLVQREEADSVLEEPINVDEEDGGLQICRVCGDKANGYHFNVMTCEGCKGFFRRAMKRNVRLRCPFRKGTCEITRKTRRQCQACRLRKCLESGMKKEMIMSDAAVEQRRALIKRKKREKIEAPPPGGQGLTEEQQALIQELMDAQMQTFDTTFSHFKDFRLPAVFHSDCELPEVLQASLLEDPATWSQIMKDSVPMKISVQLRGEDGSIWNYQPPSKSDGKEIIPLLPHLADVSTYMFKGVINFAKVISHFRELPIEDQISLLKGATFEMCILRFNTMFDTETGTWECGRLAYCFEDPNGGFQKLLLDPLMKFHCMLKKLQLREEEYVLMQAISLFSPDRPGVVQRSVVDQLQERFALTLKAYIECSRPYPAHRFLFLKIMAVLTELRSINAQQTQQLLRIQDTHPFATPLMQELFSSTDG

[20] = qHTS assay for small molecule activators of the human pregnane X receptor (PXR) signaling pathway (AID 720659; call rule not given here; note: 0% is about no effect)

C1CCC2CCCCC2C1 (stereo unspecified)
inactive: outcome [1] | Potency [2] | Potency [3] | Potency [4] | Potency [5] | Potency [6] | Potency [7] | Potency [8] | Potency [9] | outcome [10] | outcome [11] | outcome [12] | Potency [13] | activation [14] -0.562% | Potency [15] | activation [16] -0.339% | Potency [17] | Potency [18] | max response [19] 1.72% | outcome [20]

CC(Cl)Cl
inactive: outcome [1] | Potency [2] | Potency [3] | Potency [4] | Potency [5] | Potency [6] | Potency [7] | Potency [8] | Potency [9] | outcome [10] | outcome [11] | outcome [12] | Potency [13] | activation [14] -4.47% | Potency [15] | activation [16] -0.961% | Potency [17] | Potency [18] | max response [19] -1.43% | outcome [20]

C[C@@]12CCC(Cl)C[C@H]1CCC1C2CC[C@]2(C)C(=O)CCC12 (stereo partly specified)
inactive: Potency [2]

Reference: PubChem BioAssay (NCATS)
